Laboratory results from PubChem BioAssay (NCI).
“And” between values parts separate entries of the source, which are not always exact repeats. Equal values may be shown once. This is part of a sample that, as a whole, favours compounds with a hit. Of some 83,000 tested, about 20% had one in any assay.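 96-well plates, one dose, 48 hours. Percent growth reported; active if below 10.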 The source made the active and inactive calls.

These compounds were tested on SK-MEL-28 melanoma (assay: NCI-60 one-dose screen, 48 h (100 = growth as untreated, 0 = no growth, -100 = all killed)). Details: 10 µM unless noted.
In the case of `NS(=O)(=O)c1cc2c(cc1Cl)NC(C(Cl)Cl)NS2(=O)=O` (stereo not given), the growth is reported as 99.8% (inactive) and 115% (inactive).
With `c1ccc2c(CC3=NCCN3)cccc2c1` the growth was 109% (inactive) and 107% (inactive).
With `Clc1ccc(NC(Nc2ccc(Cl)cc2)C(Cl)(Cl)Cl)cc1` the growth was 105% (inactive) and 114% (inactive).
For `CCOc1ccc2c(S(=O)(=O)O)cccc2c1[N+](=O)[O-]`, the growth was 113% (inactive) and 118% (inactive).
In the case of `CCN(CC)CCCC(C)N(Cc1ccccc1)CC(O)c1ccc(Cl)cc1` (stereo not given), the growth is reported as 109% (inactive) and 106% (inactive).
In the case of `Cn1cnc([N+](=O)[O-])c1Sc1ncnc2nc[nH]c12`, the growth is reported as 105% (inactive) and 116% (inactive).
In the case of `Nc1nc2ncc(CNc3ccc(C(=O)N[C@@H](CCc4nn[nH]n4)C(=O)O)cc3)nc2c(=O)[nH]1`, the growth is reported as 97.5% (inactive) and 110% (inactive).
In the case of `Oc1c(Cl)cc(Cl)cc1Sc1cc(Cl)cc(Cl)c1O`, the growth is reported as 58.3% (inactive) and 27.8% (inactive) and 95.3% (inactive).
In the case of `O=S1(=O)CC(Br)C(Br)C1` (stereo not given), the growth is reported as 80.8% (inactive) and 106% (inactive).
`CN(C)c1ccc2nc3ccc(N)cc3[n+](-c3ccccc3)c2c1` was tested, and the growth was 37.6% (inactive) and 30.9% (inactive).

These compounds were tested on SK-MEL-2 melanoma in the same assay as above. Details: 10 µM unless noted.
With `COc1cc2c(c(OC)c1OC)-c1ccc(OC)c(=O)cc1[C@@H](NC(C)=O)CC2` the growth was -1.11% (active) and 20.8% (inactive) and 30.7% (inactive).
With `CCN(CC)CCCC(CNc1ccnc2cc(Cl)ccc12)c1ccc(Cl)cc1` (stereo not given) the growth was -56.2% (active) and -67.7% (active).
With `N#CCCOc1ccccc1` the growth was 89.4% (inactive).
For `COc1ccc(/C(C#N)=C/c2ccccn2)cc1`, the growth was 103% (inactive) and 117% (inactive).
`CCN(CC)C(=S)SSC(=S)N(CC)CC` was tested, and the growth was 103% (inactive).
For `Nc1ccc(N=Nc2ccc(S(=O)(=O)O)cc2)cc1S(=O)(=O)O`, the growth was 98.7% (inactive) and 82.5% (inactive).
With `CCN(CC)CCOc1ccc2c(c1)C(=O)c1cc(OCCN(CC)CC)ccc1-2` the growth was 114% (inactive) and 95.4% (inactive).
`O=C1OC2(c3ccccc31)c1ccc(O)c(O)c1Oc1c2ccc(O)c1O` was tested, and the growth was 85.1% (inactive).
For `O=S(=O)(Nc1ccccc1)C1CCCCC1`, the growth was 103% (inactive).
For `CCNC(=O)Nc1ccc(-c2nc3c(c(N4CCOC[C@@H]4C)n2)CCN(C2COC2)C3)cc1`, the growth was 41.7% (inactive).
For `CC(C)Cc1ccc(C(C)C(=O)NCc2ccc(Cn3c(=O)sn(CCCCl)c3=O)cc2)cc1` (stereo not given), the growth was 103% (inactive) and -3.28% (active).
In the case of `OCc1ccccn1`, the growth is reported as 106% (inactive).
`Nc1ncnc2c1ncn2C1CC(O)C(CO)O1` (stereo not given) was tested, and the growth was 37.6% (inactive) and 100% (inactive).
With `CCCCCCCCCCCCCCCc1cc(O)ccc1N` the growth was 105% (inactive) and 106% (inactive).
For `Cc1ccc2nc3c(nc2c1)-c1cccc2cccc-3c12`, the growth was 107% (inactive).
In the case of `O=[N+]([O-])c1ccc(/C=N\NC(=S)Nc2ccc(F)cc2)cc1`, the growth is reported as 91.1% (inactive) and 110% (inactive).
`CCN(CC)C(=O)c1cccnc1` was tested, and the growth was 108% (inactive).
`CN1CCN(CCC=C2c3ccccc3Sc3ccc(S(=O)(=O)N(C)C)cc32)CC1` was tested, and the growth was 68.5% (inactive) and 53.7% (inactive).
`Oc1nc(NCCc2ccccc2)sc1/C=C1\C=Nc2ncccc21` was tested, and the growth was -4.61% (active) and 28.8% (inactive).
For `COc1cc2nc(N3CCN(C(=O)C4COc5ccccc5O4)CC3)nc(N)c2cc1OC` (stereo not given), the growth was 112% (inactive) and 93.8% (inactive).
For `c1ccc2cc(C[n+]3ccn(Cc4ccc5ccccc5n4)c3)ccc2c1`, the growth was -35.6% (active) and -4.1% (active).
For `COc1ccc(Cn2c(NCCN=C(N)N)nc(=O)n(Cc3ccc(F)cc3)c2=O)cc1`, the growth was 101% (inactive).
In the case of `O=C(N/N=C/c1cccc2ccccc12)C1CC1`, the growth is reported as 98.6% (inactive) and 115% (inactive).
For `CC(C)CNC(=O)c1ccccc1C(=O)NC1(C(=O)NCC(C)C)CCCC1`, the growth was 103% (inactive) and 100% (inactive).
For `Cn1c(=O)n(-c2ccc(C(C)(C)C#N)cc2)c2c3cc(-c4cnc5ccccc5c4)ccc3ncc21`, the growth was -42.4% (active).
